What follows are molecules tested against Dickkopf-related protein 1 (Homo sapiens) (UniProt O94907) (assay: DKK1 binders on small-molecule microarrays, primary screen, biochemical, small-molecule microarray, 635 nm fluorescence scan (AID 1106;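 also: score merges emission near 667 nm with signal to noise over three replicate slides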)). Conditions: DKK1 binding, higher = more signal.
Dickkopf-related protein 1 (Homo sapiens), sequence (O94907 whole entry, looked up): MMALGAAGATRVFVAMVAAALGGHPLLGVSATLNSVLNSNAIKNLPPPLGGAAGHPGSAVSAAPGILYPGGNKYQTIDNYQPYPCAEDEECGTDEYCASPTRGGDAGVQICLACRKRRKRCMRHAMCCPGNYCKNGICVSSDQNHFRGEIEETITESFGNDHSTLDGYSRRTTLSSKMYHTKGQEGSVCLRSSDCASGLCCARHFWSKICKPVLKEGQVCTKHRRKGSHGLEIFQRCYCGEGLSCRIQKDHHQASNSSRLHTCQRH

SMILES | composite z-score
CCOC(=O)C1=CCC(c2ccc(C)cc2)N(S(=O)(=O)c2ccc(C)cc2)C1 (stereo not given) | 0.0296
CN(C)CCCNC(=O)[C@@]1(c2ccc([N+](=O)[O-])cc2)CC(=O)N(C2CCCCC2)[C@@H]1c1ccc(CO)cc1 | -0.236
CC(=O)N1Cc2ccccc2C[C@@]2(COC(c3ccc(OCCCO)cc3)=N2)C1=O | 0.438
COCCOC(=O)N1C(=O)[C@@]2(c3cc(C#CC4=CCCCC4)ccc31)[C@H](C(=O)Nc1nc3ccccc3s1)[C@H]1C(=O)O[C@H](c3ccccc3)[C@H](c3ccccc3)N1[C@@H]2c1ccc(OCCO)cc1 | 0.495
C=CC[C@]1(C(=O)N2CCCCC2)N=C(c2ccc(OCCCO)cc2)O[C@H]1c1ccccc1 | 0.191
O=C1NCC(=O)N2[C@@H]1C[C@@H](C(=O)O)[C@H]2c1cccc(OCCO)c1 | 2.56
O=C1O[C@H](c2ccccc2)[C@H](c2ccccc2)N2[C@H]1[C@@H](C(=O)O)[C@]1(C(=O)Nc3ccc(C#CCCO)cc31)[C@H]2c1ccc(O)cc1 | -0.572
C=CCOC(=O)[C@H]1[C@@H]2C(=O)O[C@@H](c3ccccc3)[C@@H](c3ccccc3)N2[C@@H](c2ccc(OCCOC(=O)[C@@H]3C[C@@H]4C(=O)N[C@@H](CCCCN(C)C)C(=O)N4[C@@H]3c3ccc(O)cc3)cc2)[C@]12C(=O)Nc1ccc(I)cc12 | 1.06
CC(C)(C)OC(=O)CC[C@]12N=C(c3ccc(OCCCO)cc3)O[C@H]1c1ccccc1N(CCS(=O)(=O)c1ccccc1)C2=O | 0.445
CN(C)C(=O)[C@@]1(Cc2ccccc2CN=[N+]=[N-])N=C(c2ccc(OCCCO)cc2)O[C@H]1c1ccccc1 | -0.766
COc1cc2c(cc1OC)CN(C(=O)[C@H]1[C@@H]3C(=O)O[C@@H](c4ccccc4)[C@@H](c4ccccc4)N3[C@@H](c3ccc(O)cc3)[C@]13C(=O)Nc1ccc(C#CC4=CCCCC4)cc13)CC2 | 0.779
CN1C(=O)C2C=CC(C(O)c3cc(C(F)(F)F)cc(C(F)(F)F)c3)N(N3CCCCC3)C2C1=O (stereo not given) | -0.722
COCC(=C=CC[C@H](O)c1ccccc1OCCO)C[C@H](O)c1cc(Cl)cc(Cl)c1O | -0.0154
CCCN1C(=O)[C@]2(CCS(=O)(=O)c3ccccc3)N=C(c3ccc(OCCCO)cc3)O[C@@H]2c2ccccc21 | 0.125
COc1cc2c(cc1OC)CN(C(=O)[C@H]1[C@@H]3C(=O)O[C@@H](c4ccccc4)[C@@H](c4ccccc4)N3[C@@H](c3ccc(O)cc3)[C@]13C(=O)Nc1ccc(C#CCNC(N)=O)cc13)CC2 | 0.596
CN(C)CCCNC(=O)[C@@]1(C)c2ccccc2C(=O)N(Cc2cc(F)cc(C(F)(F)F)c2)[C@H]1c1ccc(CO)cc1 | -0.878
O=C1C2C=CC(C(O)C3CCCCC3)N(Nc3ccc([N+](=O)[O-])cc3)C2C(=O)N1c1ccccc1 (stereo not given) | -1.49
O=C1OCCC/C=C\[C@H]2OC34C=CCN(c5ccc6ccccc6c5)C(=O)[C@H]3N(CCCCCCO)C(=O)[C@@H]4C12 (stereo not given in full) | -1.71

SMILES | composite z-score
COCCOC(=O)N1C(=O)[C@@]2(c3cc(C#CCNC(N)=O)ccc31)[C@H](C(=O)NC[C@H](O)c1ccccc1)[C@H]1C(=O)O[C@H](c3ccccc3)[C@H](c3ccccc3)N1[C@@H]2c1ccccc1OCCO | 0.711
CC(C)(C)OC(=O)CC[C@@]12N=C(c3ccc(OCCCO)cc3)O[C@@H]1c1ccccc1N(CCS(=O)(=O)c1ccccc1)C2=O | 0.681
COC(=O)[C@@]1(Cc2ccc(F)cc2)[C@H]2c3cc(C(=O)N4CCCC4)n(Cc4cc(C)n(C)n4)c3C[C@H]2CN1C(=O)c1ccccc1 | -0.449
COC(=O)c1c(CC[C@@H](CO)NC(=O)N2CCC[C@H]2Cn2cc(-c3ccccn3)nn2)oc(C(C)=O)c1C(=O)OC | -0.17
CCOC(=O)[C@H]1CC=C2CC1C(=O)N1CCC[C@@H]1[C@@H]2O[Si](C)(C)C(C)(C)C (stereo not given in full) | -0.177
C=CCC(OC(C)=O)[C@@H]1[C@@H](N(Cc2ccc(-c3ccccc3)cc2)C(=O)Cc2ccc(F)cc2)c2cc(OCCCO)ccc2N1C(=O)c1ccc(-c2ccccc2)cc1 (stereo not given in full) | -0.282
CCOC(=O)C[C@H]1[C@H](OC(=O)Cc2ccc3c(c2)OCO3)[C@@H](NC(=O)c2ccc(-c3ccccc3)cc2)c2cc(OCCCO)ccc2N1C(=O)c1ccc2ccccc2n1 | 0.434
COCCCNC(=O)[C@@]1(Cc2ccccc2)N=C(c2ccc(OCCCO)cc2)O[C@H]1c1ccccc1 | -0.728
NC(=O)[C@@H]1[C@H]2C(=O)O[C@H](c3ccccc3)[C@H](c3ccccc3)N2[C@H](c2ccc(O)cc2)[C@@]12C(=O)Nc1ccc(C#CC3(O)CCCCCC3)cc12 | -0.193
COc1cc2c(cc1O)C(C1CC1)N(Cc1cc3c(cc1Br)OCO3)CC2 (stereo not given) | -0.948
CCCCCC1=C2CNC(CCC)(C(=O)OC)C=C2C(C)C1=O (stereo not given) | -0.793
COc1ccc(C(O)C2C=CC3C(=O)NC(=O)C3N2Nc2ccccn2)c2ccccc12 (stereo not given) | 0.378
COC(=O)C(CC#Cc1ccc2c(c1)[C@]1(C(=O)N2)[C@H](C(=O)O)[C@H]2C(=O)O[C@H](c3ccccc3)[C@H](c3ccccc3)N2[C@@H]1c1ccc(O)cc1)C(=O)OC | -0.685
CC1(C)[C@@H]2CC(C(O)C3C=CC4C(=O)N(c5ccccc5)C(=O)C4N3Nc3ccccc3)=C[C@H]1C2 (stereo not given in full) | 0.011
COc1ccc([Si](C)(C)[C@H]2[C@H](CCn3cc([C@H](O)c4ccccc4)nn3)O[C@@]3(C(=O)N(Cc4cccc(N5CCOC5=O)c4)c4ccccc43)[C@@H]2C)cc1 | 0.913
COc1cc2c(cc1O)C=[N+](Cc1cccc(OC(F)(F)F)c1)CC2 | 0.141
COC(=O)[C@@]1(Cc2ccc(OC)cc2)[C@H]2c3cc(C(=O)N(C)C)n(CCN4CNCC4=O)c3C[C@H]2CN1C(=O)c1ccccc1 | -0.812

Source: PubChem BioAssay
